Source: PubChem (National Center for Advancing Translational Sciences (NCATS))
Pf growth 48h – P. falciparum growth inhibition at 48 hours (one generation) | P. falciparum luciferase growth in erythrocytes, 48 h | Potency, µM (series often up to 28.7 µM), most hits filed as inhibitors | hit rate 5.9% among 310,000
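Erythrocytes infected with P. falciparum carrying an integrated firefly luciferase reporter (2% hematocrit, 0.1% parasitemia final) were exposed to compounds in RPMI 1640 with 0.5% Albumax at 37 C, 5% CO2. Growth inhibition was scored as reduced luminescence.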
Cycloheximide cs – counter-screen for Shiga toxin inhibitors: cycloheximide protein synthesis inhibition | hit rate 12% among 300,000 | AID 2314 | cell reporter, cycloheximide protein synthesis inhibition counterscreen | max response, %; in the data active = max response mostly above about 13%, no sharp cut-off; inactive = mostly below about 14%; note: read at 38.3 µM for the half of the compounds with a filed dose
Shiga inhibitor – Shiga toxin inhibition. Vero cells, Shiga toxin protein synthesis inhibition reporter. inhibition, % at 38.7 µM. hit rate 9.2% among 290,000. AID 2315; in the data active = inhibition mostly above about 28%, no sharp cut-off; inactive = mostly below about 43%
Pf growth 96h – P. falciparum growth inhibition at 96 hours | Potency, µM (highest dose often 28.7 µM), hits mostly inhibitors | hit rate 6.9% among 320,000 | P. falciparum luciferase reporter growth, 96 h | AID 504834
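Erythrocytes infected with luciferase-expressing P. falciparum were dispensed at 2% hematocrit and 0.05% parasitemia (final), then incubated with compounds 96 hours at 37 C in 5% CO2. Luminescence after detection reagent addition reported growth.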
Large screens that a line does not name were inactive. Shown are actives, neighbours in structure and some others; about 21% of the full set was active somewhere. Unless noted, calls come from the whole dose curve; as a rule, active = well fitted inhibition curve with a large enough effect; inconclusive = small, poorly fitted or top-dose-only effect, or another doubt; inactive = no such curve, though single readings can be large or run the other way.

COCCn1c(-c2ccc(F)cc2)nc2cccnc21	none
CCOCC(=O)Nc1ccc(OCc2ccccc2)cc1	Pf growth 48h inconclusive, Cycloheximide cs 35, Shiga inhibitor 46
Cc1cccc(CCNS(=O)(=O)c2ccc3c(c2)CCN3C(=O)CCC(=O)O)c1	Pf growth 96h inconclusive
CCCCN(CCCC)CCNC(=O)c1cn(C)c2ccc(S(=O)(=O)N3CCCC3)cc2c1=O	Pf growth 96h 12µM
O=C(CNC(=O)C1CCCCC1)Nc1ccccc1	none
O=C1CN(C(=O)/C=C/c2ccccc2)CCN1	none
Cc1ccc2ccc3c(c2n1)NS(=O)(=O)c1ccc(C(F)(F)F)cc1-3	none (no result: Pf growth 48h, Pf growth 96h)
COc1ccc2nc(SCC(=O)NN)cc(C)c2c1	Pf growth 96h inconclusive
Cc1ccc(-n2nc3c(=O)n(CCCC(=O)NCc4ccccc4Cl)nc(C)c3c2C)cc1	Pf growth 48h inconclusive, Pf growth 96h 2.6µM
COc1ccc(CCC(=O)NC(C)c2ccccc2)cc1OC (stereo not drawn)	none
NNC(=O)c1ccc(N2CCCCCC2)c([N+](=O)[O-])c1	Pf growth 48h inconclusive
CCN(C(=O)COC(=O)c1cc(-c2cccc3ccccc23)nc2ccccc12)C1CCS(=O)(=O)C1 (stereo not drawn)	none
O=C(Cn1cnnn1)NCc1ccccc1	none
O=C(Nc1ccc(N2CCN(C(=O)c3cccs3)CC2)cc1)c1cccnc1	Pf growth 48h inconclusive, Pf growth 96h 2.94µM
Brc1ccc(OCc2ccccc2)c(CNCc2ccncc2)c1	Pf growth 48h 9.28µM, Pf growth 96h 0.415µM
COc1ccc(C(=O)NC2CCCCC2)cc1S(=O)(=O)N1CCOCC1	Pf growth 96h inconclusive
Cc1ccc(-c2cc3ccccc3nc2N2CCOCC2)cc1	none
CCCCC(=O)Nc1ncc(Br)s1	Cycloheximide cs 11
COc1ccccc1C(=O)NC(CCSC)C(=O)OCC(=O)N1CCCC1=O (stereo not drawn)	none (no result: Cycloheximide cs, Shiga inhibitor)
CC(C)(C)c1cc(O)ccc1O	Pf growth 48h 6.01µM, Pf growth 96h 10.7µM (no result: Cycloheximide cs, Shiga inhibitor)
C=CCc1ccccc1OCC(O)CN1CCN(c2ccc(C)cc2)CC1 (stereo not drawn)	Pf growth 48h inconclusive, Pf growth 96h 9.28µM
C=C1[C@@H]2C[C@]3(C(CC2=O)[C@]24C5C[C@H]3[C@H]2N(CC)C[C@]5(C)CC[C@@H]4O)[C@@H]1O (stereo partly drawn)	none (no result: Pf growth 48h, Pf growth 96h)
O=C(Nc1ccccc1)Nc1ccc(Cl)c(S(=O)(=O)N2CCOCC2)c1	Pf growth 48h 9.28µM, Pf growth 96h inconclusive
CC(C)COC(=O)c1ccc2c(c1O)C(=O)c1ccccc1C2=O	Cycloheximide cs 34, Shiga inhibitor 66 (no result: Pf growth 96h)
COC(=O)c1cccc(NC(=O)Cc2nc(-c3ccccc3)sc2-c2ccc(C)cc2)c1	Pf growth 48h inconclusive
C=CCn1c(SCC(=O)Nc2cc3oc4ccccc4c3cc2OC)nnc1-c1cnccn1	Pf growth 48h 9.3µM
CCOc1ccccc1N1Cc2ccccc2C1	Pf growth 48h 7.38µM (no result: Pf growth 96h)
O=C1NC(c2ccccc2)=N/C1=C/c1ccco1	Cycloheximide cs 39, Shiga inhibitor 72, Pf growth 96h inconclusive
CC(C)CC(C(=O)NC(C)(C)C)N(Cc1ccccc1Cl)C(=O)c1snc(C(N)=O)c1N (stereo not drawn)	Pf growth 48h inconclusive, Pf growth 96h inconclusive
CC(=O)N1CCc2cc(Br)cc(S(=O)(=O)N3CCCCCC3)c21	Pf growth 48h 3.3µM
N#C/C(=C/c1ccc(N2CCCCC2)o1)c1cccc(F)c1	Cycloheximide cs 39.2, Shiga inhibitor 64.8, Pf growth 96h inconclusive (no result: Pf growth 48h)
COc1cccc(Cn2cc(C)cc(NC(=O)NCc3ccccc3)c2=O)c1	Cycloheximide cs 15, Pf growth 96h inconclusive (no result: Shiga inhibitor)
Cc1cc(/C=C2/C(=O)NC(=O)N(C)C2=O)c(C)n1-c1ccccc1	Pf growth 96h inconclusive
N#Cc1c(Cl)nc2c(c1C#N)CCCC2	none
Cc1cccc(-n2c(SCc3cc(=O)n4ccsc4n3)nc3ccccc32)c1	Pf growth 48h 2.94µM, Cycloheximide cs 20.3, Pf growth 96h 4.15µM
COc1ccc(OCc2cc(C(=O)NC3CCc4ccccc43)no2)c(Cl)c1 (stereo not drawn)	Pf growth 96h 10.4µM
O=C(NNC(=O)c1cc(Cl)ccc1O)c1cccc(S(=O)(=O)N2CCOCC2)c1	Pf growth 48h inconclusive (no result: Cycloheximide cs, Shiga inhibitor)
CC1(C)Cc2c(c(N3CCOCC3)nc3snc(N)c23)CO1	none
CC(=O)c1ccc(OCC(O)CN2CCN(S(=O)(=O)c3c(C)c(C)cc(C)c3C)CC2)cc1 (stereo not drawn)	Pf growth 48h inconclusive
C=C1CCN(C(Cc2ccccc2)C(=O)NCc2ccc(Cl)cc2)S(=O)(=O)c2ccccc21 (stereo not drawn)	none (no result: Pf growth 48h, Pf growth 96h)
CS(=O)(=O)c1ccc(Cl)c(NC(=O)c2cc(S(=O)(=O)N3CCOCC3)ccc2N2CCCC2)c1	Pf growth 48h inconclusive, Pf growth 96h 13.1µM (no result: Cycloheximide cs, Shiga inhibitor)
Cc1ccc(NC(=O)/C=C/c2ccc3c(c2)OCO3)cc1S(=O)(=O)N1CCOCC1	Cycloheximide cs 13.0, Pf growth 96h inconclusive
CC1=NN(c2ccccc2)C(=O)/C1=C/N(C)C	none
COc1ccccc1-c1nc(S(=O)(=O)c2ccccc2)c(N2CCCCC2)o1	none
CC(NC(N)=O)C(=O)OCC(=O)c1ccc(-c2ccccc2)cc1 (stereo not drawn)	Cycloheximide cs 36.1, Shiga inhibitor 43.1
Cc1sc(NC(=O)c2ccccc2F)c(CN2CCCCC2C)c1C (stereo not drawn)	Cycloheximide cs 71.2, Shiga inhibitor 61.0
O=C(Nc1ccc2c(c1)OCCO2)NC1CCCCC1	Cycloheximide cs 44, Shiga inhibitor 53, Pf growth 96h inconclusive
CC(=O)N1CCC(=O)N(C(C)C)c2ccccc21	Pf growth 96h inconclusive
COc1ccc(CNC(=O)Nc2cccs2)cc1OC	Pf growth 96h inconclusive
CCN(CC)/C(Sc1ccccc1)=C(/C(Cl)=C(Cl)Cl)[N+](=O)[O-]	Cycloheximide cs 24, Pf growth 96h inconclusive
O=C(Nc1cccc([N+](=O)[O-])c1)Nc1ccc2c(c1)CCC2	Cycloheximide cs 12
COc1ccccc1CCN1CCCC(CN(C)Cc2ccc(OCCO)cc2)C1 (stereo not drawn)	Pf growth 48h inconclusive
CC[C@H](C)[C@H](N)C(=O)N[C@@H](CCCNC(=N)N)C(=O)N[C@@H](CCC(N)=O)C(=O)NCC(=O)N1CCC[C@H]1C(=O)N[C@@H](CCCCN)C(=O)N[C@@H](CCC(=O)O)C(=O)N1CCC[C@H]1C(=O)N[C@@H](Cc1ccccc1)C(=O)N[C@@H](CCCNC(=N)N)C(=O)N[C@@H](CC(=O)O)C(=O)N[C@@H](Cc1ccc(O)cc1)C(=O)N[C@H](C(=O)N[C@@H](CC(=O)O)C(=O)N[C@@H](CCCNC(=N)N)C(=O)N[C@@H](Cc1ccccc1)C(=O)N[C@@H](Cc1ccc(O)cc1)C(=O)N[C@@H](CCCCN)C(=O)N[C@H](C(=O)N[C@@H](CC(C)C)C(=O)O)[C@@H](C)O)C(C)C	none (no result: Pf growth 48h, Pf growth 96h)
COc1ccc(CC(=O)N/N=C/c2sccc2C)cc1	none
COc1ccc(CC(=O)Nc2nc(C)cs2)cc1	Cycloheximide cs 20, Pf growth 96h inconclusive
Nc1c2nc(-c3ccccc3Cl)[nH]c(=O)c2nc(=O)n1-c1ccccc1	Cycloheximide cs 22, Shiga inhibitor 58
CCn1c(C)nc2cc(C(=O)OCCC(F)(F)F)ccc21	Cycloheximide cs 29.1, Shiga inhibitor 86.4
CN(CC(=O)Nc1ccc(Cl)cc1)C1CCCCC1	none
COC(=O)c1c(NC(C)=O)csc1C	none
O=C(c1ccccc1)c1ccc(OCCCCN2CCCCC2)cc1	none (no result: Pf growth 96h)
Oc1ccc(-c2nccc(-c3ccccn3)n2)cc1	Cycloheximide cs 80.8, Shiga inhibitor 88.4
Cc1ccsc1/C=N/NC(=S)NCCc1ccccc1	Cycloheximide cs 32.5, Shiga inhibitor 30.6
Cc1cccc(-n2c(SCC(=O)NC3CCCC3)nnc2-c2ccoc2C)c1	Pf growth 48h 13µM
N/C(=N/OC(=O)c1ccccc1Cl)c1ncc([N+](=O)[O-])s1	Pf growth 48h inconclusive, Cycloheximide cs 35, Shiga inhibitor 68, Pf growth 96h inconclusive
CCOCCCNC(=O)C1CCN(S(=O)(=O)c2cc(Br)cc3c2N(C(=O)CC)CC3)CC1	Pf growth 48h inconclusive, Pf growth 96h inconclusive
CCc1ccc(-c2ccc(C(=O)C(F)(F)F)[nH]2)cc1	Cycloheximide cs 64.3, Shiga inhibitor 125.8
O=C(Nc1ccc2c(c1)OCCO2)c1ccc2ccccc2n1	Cycloheximide cs 39, Shiga inhibitor 45
CCOc1ccccc1N1CCN(Cc2cccc(OC)c2OC)CC1	none
COc1ccc(OC)c(NC(=O)Cn2c(=O)n(CC3CCCO3)c(=O)c3cc(OC)c(OC)cc32)c1 (stereo not drawn)	Pf growth 96h inconclusive
CSCCNC(=O)c1ccc(OC2CCN(CCc3ccccc3)CC2)cc1	Pf growth 48h inconclusive, Cycloheximide cs 14.6, Pf growth 96h inconclusive
Cn1nc(C(=O)OCC(=O)NCCc2ccccc2)c2ccccc2c1=O	Pf growth 48h inconclusive, Cycloheximide cs 26.8
COc1ccc(/C=C\C(=O)NCC(=O)N/N=C/c2ccc(O)cc2O)cc1	none
Nc1n[nH]c(-c2ccccc2)n1	Pf growth 96h inconclusive
Cc1csc(NC(=O)Cc2ccccc2Cl)n1	Cycloheximide cs 40, Shiga inhibitor 110
